Screening results: PubChem, National Center for Advancing Translational Sciences (NCATS)
Most compounds without a hit are left out; they make up all but 18% or so of the library.
DT40 TDP1 CPT: qHTS for Inhibitors of human tyrosyl-DNA phosphodiesterase 1 (TDP1): qHTS in cells in presence of CPT. AID 686979, 2013. Potency, µM (highest dose often 46.2 µM), inactives show at the top dose activity change, negative = growth inhibition, most hits filed as inhibitors. chicken DT40 Tdp1-/-;hTDP1 cells + 20 nM CPT, ATP luminescence, 48 h. hit rate 12% among 420,000; note: potency is the fitted concentration of half-maximal effect; nearly all actives have a fitted effect of over 55% in size
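Cell growth measured by CellTiter-Glo luminescence after a minimum 48 h, 37 C compound exposure with 20 nM CPT in Tdp1-knockout DT40 cells stably expressing hTDP1, seeded 400/well; qHTS titration format.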
CtBP-E1A blk: qHTS Assay for Inhibitors of the CtBP/E1A Interaction; CtBP / adenovirus E1A interaction (AlphaScreen); AlphaScreen GST-E1A/His-CtBP binding, 1536-well; hits give low values; activity change, % (no concentration beside the values); hit rate 0.49% among 340,000; AID 651724, 2012; in the data active = activity change below about -65%; inconclusive = mostly about -30% to -63%
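GST-E1A and His-tagged CtBP (125 nM each as 5X stock) were preincubated with pin-transferred compound for 2 h at 37 °C in the dark, then glutathione donor and nickel acceptor beads were added for 1 h before AlphaScreen reading.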
TDP1 block: qHTS Assay for Inhibitors of Tyrosyl-DNA Phosphodiesterase (TDP1) | Potency, µM (series often up to 130 µM), for the others: top-dose activity change, negative = inhibition, hits mostly inhibitors | hit rate 0.28% among 350,000 | Tyrosyl-DNA phosphodiesterase 1 (Homo sapiens), Q9NUW8 | recombinant TDP1, AlphaScreen DNA substrate cleavage | AID 485290, 2010; note: potency is the fitted concentration of half-maximal effect; nearly all actives have a fitted effect of over 40% in size
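Signal: AlphaScreen proximity between streptavidin donor and anti-FITC acceptor beads on intact substrate. Reaction: Tdp1 1 nM, substrate 15 nM final, 5 min RT after 15 min compound preincubation.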
TDP1 cell noCPT: qHTS for Inhibitors of human tyrosyl-DNA phosphodiesterase 1 (TDP1): qHTS in cells in absence of CPT. Potency, µM (top dose mostly 46.2 µM), inactives show at the top dose activity change, negative = growth inhibition, usual class: inhibitors. hit rate 15% among 420,000. DT40 Tdp1-/- hTDP1 cells, no CPT, ATP luminescence, 48 h; note: potency is the fitted concentration of half-maximal effect; nearly all actives have a fitted effect of over 55% in size
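Seeded 400 DT40-hTDP1 cells/well (vehicle DMSO, no 20 nM CPT); pinned compounds; ≥48 hr at 37 °C; CellTiter-Glo luminescence as viability measure.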
Six1-Eya2 inh: qHTS Assay for Inhibitors of the Six1/Eya2 Interaction | AlphaScreen GST-Six1/His-Eya2 binding, biochemical; hits give low values | activity change, % (test concentration not listed) | Homeobox protein SIX1 (Homo sapiens) + Protein phosphatase EYA2 (Homo sapiens), … | hit rate 0.56% among 360,000 | AID 651725, 2012; in the data active = activity change below about -65%; inconclusive = mostly about -30% to -63%
Target sequence (O00167 whole entry, looked up): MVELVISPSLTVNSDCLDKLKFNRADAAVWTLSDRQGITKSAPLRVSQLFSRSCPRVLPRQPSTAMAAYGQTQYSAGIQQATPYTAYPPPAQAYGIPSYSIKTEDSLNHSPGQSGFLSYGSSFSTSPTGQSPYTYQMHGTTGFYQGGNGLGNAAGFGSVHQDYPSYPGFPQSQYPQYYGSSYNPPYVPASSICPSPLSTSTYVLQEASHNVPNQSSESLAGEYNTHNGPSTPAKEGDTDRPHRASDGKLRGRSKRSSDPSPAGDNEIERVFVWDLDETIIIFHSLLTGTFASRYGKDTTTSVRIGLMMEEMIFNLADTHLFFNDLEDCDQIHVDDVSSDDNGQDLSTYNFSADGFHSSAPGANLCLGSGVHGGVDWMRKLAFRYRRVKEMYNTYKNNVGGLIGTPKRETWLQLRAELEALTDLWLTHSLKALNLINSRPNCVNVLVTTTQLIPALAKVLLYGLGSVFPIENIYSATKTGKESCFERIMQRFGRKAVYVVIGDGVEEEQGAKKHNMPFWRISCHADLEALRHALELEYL
Target sequence (Q15475 whole entry, looked up): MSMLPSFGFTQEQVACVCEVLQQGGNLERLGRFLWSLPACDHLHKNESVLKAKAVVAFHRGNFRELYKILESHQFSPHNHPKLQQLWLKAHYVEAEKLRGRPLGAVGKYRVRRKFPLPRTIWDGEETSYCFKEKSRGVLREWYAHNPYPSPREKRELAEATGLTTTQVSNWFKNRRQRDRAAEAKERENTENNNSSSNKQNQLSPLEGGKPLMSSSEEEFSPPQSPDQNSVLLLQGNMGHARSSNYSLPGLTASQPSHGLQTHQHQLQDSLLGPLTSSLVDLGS
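Homogeneous AlphaScreen proximity assay pairing GST-Six1 with His-tagged Eya2 (added as 5X mix: 250 nM and 500 nM) in 50 mM Tris pH 8.0, 300 mM NaCl, 1 mM TCEP. Glutathione donor and nickel acceptor beads; 1 h, 37 °C, dark.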
IL-1B inflam inh: qHTS for Inhibitors of Inflammasome Signaling: IL-1-beta AlphaLISA Primary Screen; THP-1 LPS/ATP IL-1B secretion, AlphaLISA, 16 h; hits give low values; activity change, % at 57.5 µM; hit rate 4.7% among 360,000; in the data active = activity change below about -50%; inconclusive = mostly about -30% to -49%
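THP-1 cells pretreated 1 hr with compounds (up to 57.5 uM final), then stimulated with LPS (250 ng/mL final) plus ATP (1.25 mM final); secreted IL-1B measured by AlphaLISA after 16 hr, decreased signal indicating inhibition.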
Starred values were filed as active, the others as inactive; ? = inconclusive; · = not tested or not shown; [ ] = dose if it differs, or a comment. Unless noted, calls come from the whole dose curve; as a rule, active = well fitted curve in the direction sought with a large enough effect; inconclusive = small, poorly fitted or top-dose-only effect, or another doubt; inactive = no such curve, though single readings can be large; an effect the other way counts as inactive or inconclusive. % is set by controls: 0 for no effect and ±100 for the full control effect.

SMILES | DT40 TDP1 CPT | CtBP-E1A blk | TDP1 block | TDP1 cell noCPT | Six1-Eya2 inh | IL-1B inflam inh
O=C(CN1C(=O)S/C(=C\C=C\c2ccccc2)C1=O)Nc1ccc(C(=O)O)cc1 | -4% | -14 | ? | -3% | -7 | -2
O=C1[C@H]2[C@@H](c3ccc(F)cc3)N3C(=O)N(c4ccc(Br)cc4)C(=O)[C@@]3(Cc3ccc(Cl)cc3)[C@H]2C(=O)N1C1CCCCC1 | ? | · | · | ? | 0 | 10
CCOC(=O)c1c(C)[nH]c(C)c1S(=O)(=O)Nc1ccc(CN2CCCCC2)cc1 | 0% | -11 | 1% | 19% | -7 | -27
CN1CCN(c2ccc(CNC(=O)c3ccc(-c4ccc(F)c(F)c4)c4ccoc34)cc2)CC1 | ? | -25 | · | 18µM* | -18 | -18
Cc1cc(/C=N/NC(=O)c2ccccc2F)c(C)n1-c1ccccc1 | -18% | -11 | 8% | 2% | -13 | -25
O=C(c1cccc(-c2nnc(-c3ccccc3)o2)c1)N1CCCCC1 | ? | -1 | 5% | 15µM* | -5 | 0
CCCS(=O)(=O)C(=C1NCCO1)S(=O)(=O)CCC | -4% | -1 | -1% | -20% | 12 | 12
COc1ccc(SCCN2CC[C@@H](C(C)(C)C)CCC2=O)cc1 | ? | 1 | -1% | 16µM* | -1 | 20
CN(C(=O)c1ccc(NC(=O)Cc2cccc(NC(=O)C3CCN(C(=O)CCc4ccccc4)CC3)c2)cc1)C1CCCC1 | ? | -2 | 6% | ? | -4 | -5
CC(=O)OC[C@H]1O[C@@H](Sc2cccc3cccnc23)[C@H](OC(C)=O)[C@@H](OC(C)=O)[C@H]1OC(C)=O | 18µM* | -4 | 5% | -86% | 0 | 0
CCOC(=O)N1CCN(C(=O)c2cc(-c3ccc(OCC)cc3)nc3ccccc23)CC1 | 4.6µM* | -3 | 0% | 3.7µM* | 1 | 17
CCCCNC(=O)C1CC(c2cccc([N+](=O)[O-])c2)=NO1 (stereo not given) | -10% | 30 | -3% | -15% | 21 | 0
O=C1C(=O)N(CCN2CCOCC2)C(c2ccncc2)/C1=C(/O)c1ccc2c(c1)OCO2 (stereo not given) | -26% | -1 | 1% | -16% | 1 | 31
C[N+]1(Cc2ccccc2)CCC(C(=O)OCC2CCCC2)CC1 (stereo not given) | ? | · | 6% | 21µM* | · | ·
COc1ccc(OC)c(-c2cc(C(=O)Nc3ccccc3C(N)=O)c3ccccc3n2)c1 | 21µM* | · | · | 8.2µM* | 5 | -10
CC(C)c1ccc(S(=O)(=O)Nc2cc3c(cc2NCc2ccccc2)n(C)c(=O)n3C)cc1 | ? | · | 0%[12.3 µM] | ? | · | ·
COc1ccc2[nH]cc(C(=O)CN3CCCC(C)(C)C3)c2c1 | ? | 1 | · | -23% | 2 | -1
O=C1CCCN1CCCNS(=O)(=O)c1ccc(Br)cc1 | 20% | 7 | · | -14% | 6 | -4
CCOc1ccccc1Nc1nnc(SCc2nnc(-c3cc(OC)c(OC)c(OC)c3)o2)s1 | ? | -27 | 5% | 13µM* | -21 | ?
CCN(C)C1CN(Cc2cn(Cc3ccccc3)nn2)S(=O)(=O)C1 (stereo not given) | 1% | 4 | · | -21% | 7 | -1
CCCCn1nnnc1C(c1ccccc1)N1CCN(c2ccc(C(F)(F)F)cn2)CC1 (stereo not given) | ? | 8 | · | 18µM* | 4 | ?
CCC(CC)C(=O)N(C)c1c(C)nc2c(OCC3CCCCC3)cccn12 | ? | 2 | · | 13µM* | 0 | -16
